Screening results from PubChem.
The sample as a whole holds a higher share of hits than the screen did.
PglD inh – C. jejuni PglD acetyltransferase inhibitors, primary screen, biochemical, DTNB colorimetric, single point. UDP-N-acetylbacillosamine N-acetyltransferase PglD (Campylobacter jejuni). purified PglD enzyme, DTNB colorimetric CoA detection. inhibition, % at 12.5 µM. hit rate 0.098% among 360,000; in the data active = inhibition above about 16%, passing the limit was not always enough
PDI turbidity – inhibitors of human PDI, primary screen, biochemical, turbidity, single point, plate reader; PDI insulin aggregation turbidity, A650, 90 min; inhibition, % at 10 µM; Protein disulfide-isomerase (Homo sapiens), P07237; AID 588391, 2011; hit rate 0.052% among 350,000;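 active = mean inhibition across replicates of 30% or more, whatever share of single replicates reach that level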
ALR H2O2 inh – inhibitors of human ALR sulfhydryl oxidase, primary screen, biochemical, H2O2 detection, HRP-luminol luminescence, single point | purified ALR, DTT oxidation | inhibition, % (no concentration beside the values) | FAD-linked sulfhydryl oxidase ALR (Homo sapiens), P55789 | hit rate 3.8% among 290,000;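 active = mean replicate inhibition above about 79%, with every replicate also reaching it, limit read from the data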
Target sequence (P55789 whole entry, looked up): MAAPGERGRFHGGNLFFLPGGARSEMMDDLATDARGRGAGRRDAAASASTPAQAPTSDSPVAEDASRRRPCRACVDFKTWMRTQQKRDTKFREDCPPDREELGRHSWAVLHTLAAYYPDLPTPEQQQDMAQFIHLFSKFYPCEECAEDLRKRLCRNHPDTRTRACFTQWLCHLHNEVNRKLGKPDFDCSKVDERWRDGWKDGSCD
ERp5 block – inhibitors of ERp5-driven insulin aggregation, primary screen, biochemical, turbidity, absorbance 650 nm, single point. 90 min. hit rate 0.05% among 350,000. AID 651711, 2012. inhibition, % at 9.99 µM;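 active = mean replicate inhibition above about 25%, with every replicate also reaching it, limit read from the data, passing the limit was not always enough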
NRP1-CendR mod – modulators of CendR peptide binding to NRP-1, primary screen, biochemical, fluorescence polarization, uHTS; inhibition, % at 25 µM; hit rate 0.85% among 360,000; AID 602438, 2012; FAM-RPARPAR peptide binding to NRP-1; Neuropilin-1 (Homo sapiens), O14786;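 active = inhibition or corrected inhibition above about 18%, plus a signal ratio from 0.5 to 1.5, limit read from the data, passing the limit was not always enough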
ARNT-TACC3 inh – disruptors of ARNT/TACC3 protein interaction, primary screen, biochemical, AlphaScreen, single concentration | inhibition, % at 9.99 µM | AlphaScreen His-ARNT PAS-B/GST-TACC3 binding, luminescence; TACC3 fragment carries E629A point mutation | Transforming acidic coiled-coil-containing protein 3 (Homo sapiens), Q9Y6A5 | hit rate 0.66% among 390,000;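 active = mean inhibition of replicates at least 50% and at least half of replicates each reaching 50%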;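 also: 0% = complete ARNT plus TACC3 wells and 100% = ARNT alone without TACC3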
Numbers without * were called inactive; · = no result given; ! = not active in a repeat.

SMILES	PglD inh	PDI turbidity	ALR H2O2 inh	ERp5 block	NRP1-CendR mod	ARNT-TACC3 inh
COc1ccc(-c2ccc3n(c2=O)C[C@@H]2[C@@H](CO)[C@H](C(=O)O)[C@H]3N2C(=O)c2ccccc2F)cc1	-1	·	·	-3	·	-3
Cc1ccc(/C=C2\C(=O)NC(=S)N(c3ccc(F)cc3)C2=O)s1	·	-2	15	5	-35	6
Nc1ccc(Br)cc1	3	12	·	7	1	19
CCCN1[C@@H]2Cn3c(ccc(-c4cccc(C(=O)N(C)C)c4)c3=O)[C@H]1[C@@H](C(=O)OC)[C@@H]2CO	1	·	·	0	·	-1
Cn1c(O)c(C(=Nc2ccccc2)SCc2ccccc2Cl)c(=O)n(C)c1=O	10	1	96*	-1	8	3
CCCCCCC(=O)N/N=C/c1c(O)n(C(C)CC)c(=S)[nH]c1=O (centres undefined)	-4	-5	17	0	6	50*
CCC(C)n1c(O)c(C=NC(C)c2ccccc2)c(=O)[nH]c1=S (centres undefined)	·	7	·	·	-5	-3
CN1C(=O)C(=Cc2ccc(N3CCCCC3)o2)C(=O)N(C)C1=S	·	-1	1	·	-51	-3
CCCCCCC(=O)N/N=C/c1c(O)n(C2CC2)c(=S)[nH]c1=O	·	4	5	4	-10	30*
COC(=O)[C@@H]1N[C@@H]2c3ccc(C4=CCCC4)c(=O)n3C[C@@H]2[C@H]1CO	3	·	·	2	·	3
COC(=O)[C@H]1[C@H](CO)[C@H]2Cn3c(cccc3=O)[C@@H]1N2C(=O)C1CC1	-2	·	·	-3	·	-1
C=CCn1c(O)c(/C=N/NC(=O)CCCC)c(=O)[nH]c1=S	·	4	90*	1	-13	69*
CCCN1[C@@H]2c3ccc(-c4ccccc4)c(=O)n3C[C@H]1[C@H](CO)[C@H]2C(=O)OC	-1	·	·	1	·	-3
CC/C(=N\Nc1ccccc1)c1c(O)n(-c2ccccc2)c(=O)[nH]c1=O	-1	-8	99*	·	-7	-3
CCC12C=CCN3CCC4(c5cc(Br)c(OC)cc5N(C)C4C(O)(C(=O)OC)C1OC(C)=O)C32 (centres undefined)	1	-9	85*	·	7	·
CCN(CC)c1ccc(CC2C(=O)N(C)C(=O)N(C)C2=O)cc1	·	12	99*	·	-58	5
Cc1cc(C)cc(N2C(=O)NC(=O)/C(=C\c3cccn3-c3ccc(Cl)cc3)C2=O)c1	-6	0	98*	·	-8	19
CN1C(=O)C(=Cc2ccc(SC3CCCCC3)o2)C(=O)N(C)C1=O	·	-6	88*	-2	-11	-2
CC1NC(=O)NC(=O)C1Br (centres undefined)	3	7	·	-6	36*	0
COc1cccc(-n2c(/C=C/c3ccc(O)c(O)c3)nc3ccccc3c2=O)c1	·	-5	91*	6	-90	-7
O=C(Cc1cccnc1)N1CCCCN2[C@@H](CO)[C@@H](c3ccc(C#CC4(O)CCCC4)cc3)[C@@H]2C1	-4	·	·	-1	·	6
C=CCN1C(=O)NC(=O)/C(=C/c2cc3c4c(c2)CCCN4CCC3)C1=O	·	-1	99*	1	-35	3
CN(C)[C@@H]1C(=O)C(C(N)=O)=C(O)[C@@]2(O)C(=O)C3=C(O)c4c(O)cccc4[C@@](C)(O)[C@H]3[C@H](O)[C@@H]12	-1	2	-21	4	-32	52*!
Cc1cc(C)cc(N2C(=O)NC(=O)/C(=C\c3cccn3-c3ccccc3)C2=O)c1	·	-2	51	·	-27	0
O=C(NC1CCCCC1)Oc1cc2oc(=O)sc2cc1Cl	·	5	92*	1	4	19
SMILES	PglD inh	PDI turbidity	ALR H2O2 inh	ERp5 block	NRP1-CendR mod	ARNT-TACC3 inh
COC(=O)[C@@H]1[C@@H](CO)[C@@H]2Cn3c(ccc(-c4ccccc4)c3=O)[C@H]1N2CC1CCCCC1	-2	·	·	-4	·	-9
Cc1ccc(/C=C2\C(=O)NC(=S)N(c3ccccc3F)C2=O)s1	·	-6	98*	·	-14	4
O=[As](O)(O)c1ccc(N=Nc2ccc(O)cc2)cc1	-1	9	99*	2	7	-15
O=C(Cc1ccccc1)N1C[C@H]2[C@@H](c3ccccc31)[C@@H](CO)N2Cc1ccccc1	-1	·	·	4	·	4
O=P(O)(O)CN1CCNCCN(CP(=O)(O)O)CCNCC1	·	-8	·	-1	30*	-11
CNCCc1ccc(O)c(O)c1	2	12	97*	1	-3	0
O=C(Cc1ccccc1)N1CC2(C1)[C@H](c1ccccc1)[C@H](CO)N2Cc1cccc(F)c1	·	·	·	-1	·	·
CC1=C[C@@H]2c3cccc4[nH]cc(c34)C[C@H]2N(C)C1	-3	-3	-6	8	44*	9
Cc1ccc(-c2cc(-c3ccccc3)cc(-c3ccccc3)[n+]2-c2ccccc2C(=O)O)cc1	4	-3	-31	0	26*	3
Nc1ccc(N=Nc2ccccc2)cc1	·	-2	98*	0	-19	0
C=CCN1C(=O)NC(=O)/C(=C/c2cnc(SC)nc2)C1=O	1	8	18	·	-7	5
Cc1cc(Cl)ccc1OCC(=O)N1CCN(C)CC1	1	-51	-6	·	23*	0
O=C([O-])c1ccc(-[n+]2c(-c3ccccc3)cc(-c3ccccc3)cc2-c2ccccc2)cc1	2	1	-31	0	7	9
CC1=NCCc2c1[nH]c1cc(O)ccc21	-3	3	99*	-4	142	5
COc1ccc2c3c([nH]c2c1)C(C)=NCC3	1	7	13	-2	-133	7
COC(=O)[C@H]1[C@H](CO)[C@H]2Cn3c(ccc(C4=CCCCC4)c3=O)[C@@H]1N2Cc1cccnc1	3	·	·	3	·	-10
CN(C)P(=O)(C(Cl)=C(N1CCCCC1)N1CCCCC1)N(C)C	2	-1	98*	0	9	3
CSC(=Nc1ccccc1)c1c(O)n(C)c(=O)n(C)c1=O	-2	-3	-4	-1	5	7
Cc1cc(/C=C2/C(=O)NC(=O)N(Cc3ccco3)C2=O)c(C)n1-c1ccccc1	·	-12	92*	·	-16	4
O=C1CNC[C@@H]2[C@@H](c3ccc(Br)cc3)[C@H](CO)N12	·	·	·	-6	·	·
COc1ccc(-n2c(/C=C/c3ccc(O)c(OC)c3)nc3ccccc3c2=O)cc1	10	-3	12	-5	-53	-6
